Screening results as filed in PubChem BioAssay.
hNpr1 antagonist – human Npr1 receptor antagonism | actives 1.6% (n = 76,000) | HEK293 hNpr1 GloSensor cGMP, ANP-stimulated luminescence | Potency, µM (highest dose often 46.3 µM), for inactives: at the top dose activity change, negative = inhibition, most hits filed as inhibitors | P16066; calls by dose curve; further: nearly all actives have a fitted effect of over 60% in size
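Compound pre-incubated 30 min at room temperature on GloSensor-loaded HEK293 cells stably carrying hNpr1 and the pGS-40F cGMP biosensor. Stimulation uses hNppA at 0.1 nM final; luminescence is taken at baseline and 20 min post-agonist.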
3T3 cytotox – NIH 3T3 cell cytotoxicity; NIH 3T3 viability, CellTiter-Glo ATP luminescence, 48-72 h; Potency, µM (top dose mostly 96.7 µM), without a hit: at the highest dose activity change, negative = cytotoxicity, usual class: inhibitors; actives 4.3% (n = 94,000); AID 1345082; further: nearly all actives have a fitted effect of over 55% in size
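Cells were seeded at 400 per well, treated with pin-transferred compound, and kept 48 or 72 hr at 37 °C before CellTiter-Glo addition and luminescence imaging of cellular ATP.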
HEK cytotox – cytotoxic compounds in HEK 293 cells | HEK 293 viability, ATP luminescence (CellTiter-Glo), 48-72 h | Potency, µM (titrated, usually from 115 µM), for the others: top-dose activity change, negative = cytotoxicity, actives largely listed as inhibitors | actives 6.6% (n = 94,000); further: nearly all actives have a fitted effect of over 60% in size
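Cells seeded first (HEK 293, 250 cells/well), then compound added by pintool. Incubation ran 48 or 72 hr at 37 degree Celsius. CellTiter-Glo was added and luminescence imaged after 10 min at room temperature.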
FLuc inh – inhibitors of firefly (Photinus pyralis) luciferase; purified P. pyralis luciferase, luminescence, biochemical; AID 1347043; Potency, µM (highest dose often 115 µM), hits mostly inhibitors; P08659; actives 2.5% (n = 76,000); further: nearly all actives have a fitted effect of over 65% in size
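Luminescence read by CCD imager after adding enzyme (10nM final) to wells holding compound, titrated in qHTS. Substrates 10uM each D-luciferin and ATP; buffer 50mM Tris acetate pH 7.5, 10mM Mg acetate, Tween-20, BSA.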
* marks the source's active call; other numbers are inactive results; [ ] = remark or other dose. This is a sample that favours compounds with a hit; in the whole collection about 11% have one here. Unless noted, the call rests on the fitted dose curve; in most records, active means well fitted curve in the direction sought with a large enough effect; inconclusive means small, poorly fitted or top-dose-only effect, or another doubt; inactive means no such curve, though single readings can be large; an effect the other way counts as inactive or inconclusive. On the % scale 0 is the no-effect control and ±100 the full control effect; potency means the concentration at half of the fitted maximal effect.

`COc1ccc(C(=O)Nc2ccc([C@H]3OCC(=O)N[C@@H]3CO)cc2)cc1` gave hNpr1 antagonist 0.9%[70.6 µM], 3T3 cytotox -6.0%[138 µM], HEK cytotox 0.8%[172 µM] and FLuc inh inconclusive.
CC(=O)Nc1ccc(CN2CCC3(COc4ccccc4C(=O)N3)C2)cc1 (centres undefined) was read as hNpr1 antagonist -16.5%, 3T3 cytotox inconclusive, HEK cytotox inconclusive and FLuc inh inactive.
CCC1Oc2ccc(NC(=O)c3ccccc3)cc2CN(Cc2ccc(OC)cc2)C1=O (centres undefined) was read as hNpr1 antagonist -15.7%, 3T3 cytotox inconclusive, HEK cytotox inconclusive and FLuc inh inactive.
Screening O=C(N[C@H]1CO[C@H]2[C@@H]1OC[C@H]2OCc1ccccc1)c1ccc(C(F)(F)F)cc1 returned hNpr1 antagonist inconclusive, 3T3 cytotox -29.1%[174 µM], HEK cytotox 79.4µM* and FLuc inh inconclusive.
Cc1nc2cccnc2n1CC1CCCN(S(=O)(=O)c2cc(F)cc(F)c2)C1 (centres undefined) was read as hNpr1 antagonist 1.1%, 3T3 cytotox -23.4%, HEK cytotox inconclusive and FLuc inh inactive.
O=C(NC1CC1)c1nc(-c2cccnc2)c2ccccn12 was read as 3T3 cytotox 44.7µM* and HEK cytotox -9.7%[172 µM].
Screening O=C1CO[C@H]2CN(c3nccc(C(F)(F)F)n3)C[C@H]2N1Cc1ccc(F)cc1 returned hNpr1 antagonist -0.7%[70.6 µM], 3T3 cytotox inconclusive, HEK cytotox 100µM* and FLuc inh inactive.
`COc1ccc2nc([C@H]3CCN(C(C)C)C3)[nH]c2c1` gave hNpr1 antagonist inconclusive, 3T3 cytotox -26.1%[174 µM], HEK cytotox -26.5%[230 µM] and FLuc inh 22.4µM*.
For COc1ccc(-n2cc(CN3CCC(CO)CC3)c(-c3cccc(F)c3)n2)cc1 the results were hNpr1 antagonist 3.1%, 3T3 cytotox 79.4µM*, HEK cytotox inconclusive and FLuc inh inactive.
O=C(c1ccc(C(F)(F)F)cc1)N1CCC2(CC1)C(=NC1CCCC1)NC(=O)N2c1cccnc1 was read as 3T3 cytotox 35.5µM* and HEK cytotox inactive.
For O=C(NCCc1ccccc1F)c1ccc2nccn2c1 the results were 3T3 cytotox 2.1%[138 µM] and HEK cytotox -4.3%[172 µM].
`Cc1cc(C)cc(-c2ccc(CN3CCCC(NC(=O)c4ccc(F)cc4)C3)cc2)c1` (centres undefined) gave 3T3 cytotox -20.4% and HEK cytotox -27.5%.
CC(C)(C)C(=O)N1CCCC(C(=O)N2CCC(c3nc4ncccc4[nH]3)CC2)C1 (centres undefined) was read as 3T3 cytotox -18.7% and HEK cytotox -6.6%.
CCn1ccc(C(=O)NC2CCCN(c3cc(-c4ccc(Cl)cc4)[nH]n3)C2)n1 (centres undefined) was read as hNpr1 antagonist -15.3%, 3T3 cytotox inconclusive, HEK cytotox inconclusive and FLuc inh 35.5µM*.
`Cc1cc(Cl)ccc1S(=O)(=O)N1CCC(Oc2ccc(C(N)=O)cn2)CC1` gave hNpr1 antagonist inconclusive, 3T3 cytotox inconclusive, HEK cytotox 25.1µM* and FLuc inh inactive.
COc1ccc(-c2cc(C[C@H]3CNCC[C@H]3CC(=O)NCCN3CCOCC3)no2)cc1 was read as hNpr1 antagonist 1.6%, 3T3 cytotox -11.1%, HEK cytotox -6.1% and FLuc inh inactive.
Screening CC(C)(C)CC(=O)N1CCN2C(=O)c3cc(-c4ccccc4)ccc3NC(=O)[C@H]2C1 returned hNpr1 antagonist -0.8%[70.6 µM], 3T3 cytotox inconclusive, HEK cytotox 100µM* and FLuc inh inactive.
COc1ccnc(-c2nnc3ccc(N4C[C@@H](C)O[C@@H](C)C4)nn23)c1 was read as hNpr1 antagonist 5.8%[70.6 µM], 3T3 cytotox 31.6µM*, HEK cytotox inconclusive and FLuc inh inactive.
`CC(C)CN1C(=O)CCc2cc(NC(=O)c3ccc(N(C)C)cc3)ccc21` gave hNpr1 antagonist -28.8%, 3T3 cytotox inconclusive, HEK cytotox 28.2µM* and FLuc inh inconclusive.
`CN1CCN(C(=O)c2cn3cc(-c4ccc(F)cc4)sc3n2)CC1` gave 3T3 cytotox 79.4µM* and HEK cytotox inconclusive.
CN(C)c1ccc(C(=O)NC2CCN(c3cc(-c4ccccc4)[nH]n3)C2)cc1 (centres undefined) was read as hNpr1 antagonist -10.0%, 3T3 cytotox inconclusive, HEK cytotox inconclusive and FLuc inh inactive.
Screening CC1=C[C@@H](CN2CCC(CO)CC2)[C@H](C(C)C)C[C@H]1Cc1nnc(-c2cccnc2)o1 returned hNpr1 antagonist 1.6%[70.6 µM], 3T3 cytotox -29.5%[174 µM], HEK cytotox inconclusive and FLuc inh inactive.
`Cc1c(CNC(=O)c2ccc3nc(-c4ccc(F)cc4)cn3c2)cnn1C` gave hNpr1 antagonist -15.4%, 3T3 cytotox -22.5%, HEK cytotox inconclusive and FLuc inh 44.7µM*.
Screening O=C(C[C@@H]1CCNC[C@@H]1Cc1cc(-c2ccccc2)on1)NCc1ccccc1 returned hNpr1 antagonist -16.9%[70.6 µM], 3T3 cytotox 100µM*, HEK cytotox inconclusive and FLuc inh inactive.
`O=C(NCc1ccccc1)C1CN(C2CCCCC2)C(=O)N1` (centres undefined) gave 3T3 cytotox -2.5%[138 µM] and HEK cytotox -5.0%[172 µM].
CC1=C[C@@H](CNC(=O)C2CCCCC2)[C@H](C(C)C)C[C@H]1Cc1nc2c(C)cccc2[nH]1 was read as hNpr1 antagonist -19.1%[70.6 µM], 3T3 cytotox 25.1µM*, HEK cytotox inconclusive and FLuc inh inactive.
For COc1ccc(C(=O)N2CCC(c3nn(C)c(=O)n3Cc3ccccc3)CC2)cc1F the results were 3T3 cytotox -21.6% and HEK cytotox 2.1%.
For COc1cccc(NC(=O)CN2C(=O)NC(c3ccc(C)cc3)C3=C2COC3=O)c1 (centres undefined) the results were hNpr1 antagonist -10.8%, 3T3 cytotox inconclusive, HEK cytotox inconclusive and FLuc inh inactive.
Screening CN(C)C(=O)c1ccc2oc(-c3cccnc3)nc2c1 returned 3T3 cytotox -13.4% and HEK cytotox 1.2%.
Screening O=C(NC1CCN(Cc2ccccc2)CC1)c1cccc2c1CCN2C(=O)c1ccccc1 returned hNpr1 antagonist -27.7%, 3T3 cytotox inconclusive, HEK cytotox 39.8µM* and FLuc inh inactive.
`COc1ccc(-c2noc(CC3CCN(C(=O)c4cc(OC)cc(OC)c4)CC3)n2)cc1` gave hNpr1 antagonist inconclusive, 3T3 cytotox inconclusive, HEK cytotox 35.5µM* and FLuc inh inactive.
`COc1ccccc1C(=O)NC1CCN(c2ccc3nnc(C4CC4)n3n2)CC1` gave 3T3 cytotox -22.8% and HEK cytotox inconclusive.
Screening N#Cc1ccc(CN2C[C@@H]3C(=O)N(CCN4CCc5ccccc5C4)C(=O)[C@@H]3C2)cc1 returned hNpr1 antagonist -12.3%, 3T3 cytotox inconclusive, HEK cytotox inconclusive and FLuc inh inactive.
